# Test results: PubChem BioAssay (NCATS)
# The source made the active and inactive calls. Calls come from the whole dose curve; as a rule, active = well fitted curve in the direction sought with a large enough effect; inconclusive = small, poorly fitted or top-dose-only effect, or another doubt; inactive = no such curve, though single readings can be large or run the other way.
# Experiment: Cellular Toxicity (caspase-3) BJ (AID 658)
# Details: BJ fibroblasts, luminescence, normalized: DMSO 0%, staurosporine 100%; series mostly up to 91.7 µM; caspase-3 activation: at the top concentration
# Excerpt: NIH Chemical Genomics Center [NCGC]
# NIH Molecular Libraries Screening Centers Network [MLSCN]
# National Institutes of Environmental Health Sciences [NIEHS]
# National Toxicology Program [NTP]
# We have developed a 1536-well cell-based assay for quantitative high throughput screening (qHTS) against a number of cell lines to determine in vitro caspase 3/7 activity of small molecules. This particular assay uses BJ cell line which is derived from normal human foreskin fibroblast.
# NCGC Assay Protocol Summary:
# The Caspase-Glo 3/7 assay (Promega) is a homogeneous method to measure caspase-3 and caspase-7 activities in cultured cells. The quantitation of caspase 3/7 activity is based on the cleavage of a peptide-aminoluciferin substrate. After caspase cleaves the substrate the free aminoluciferin is liberated and serves as the substrate of luciferase, which generates the light. The luminescent signal is proportional to amount of caspase 3/7 activity present.
# Using the Caspase-Glo 3/7 assay, the amount of caspase 3/7 activity was measured in the BJ cell line with complete culture medium following compound treatment for 16 hours. The assay was performed in opaque white 1536-well plates. In the screen, staurosporine and tamoxifen were used as positive controls. Library compounds were measured for their ability to cause the activation of caspase 3/7 in the cell line, as reflected by an increase in luminescence signal, in a concentration-dependent manner. Data were normalized to the controls for basal activity (DMSO only) and 100% stimulation (10 uM staurosporine). AC50 values were determined from concentration-response data modeled with the standard Hill equation.
# qHTS protocol for caspase 3/7 assay in the BJ cells
# [Step] [Parameter] [Value] [Description]
# 1. Reagent; 5 uL; 1000 the BJ cells/well
# 2. Time; 5 hr; 37 °C incubation
# 4. Controls; 23 nL; Tamoxifen 0.23 uM to 100 uM & staurosporine 1.4 pM to 100 uM
# 5. Time; 16 hr; 37 °C incubation
# 6. Reagent; 5 uL; Caspase-Glo 3/7 reagent
# 7. Time; 1 hr; Room Temperature
# 8. Detection; Luminescence; Viewlux plate reader
# Keywords: caspase 3/7, apoptosis, the BJ cell line, luminescence, NTPHTS, NTPHTS_NCGC, NIEHS, EPA, DSSTox, MLSMR, MLSCN, NIH Roadmap, qHTS, NCGC
row,SMILES,caspase-3 activation
1,N#C/C=C/C#N,-7.89% (inactive)
2,Cc1cccc(C)c1N,0.447% (inactive)
3,CCOP(=S)(OCC)Oc1nc(Cl)c(Cl)cc1Cl,-1.97% (inactive)
4,CCOP(=S)(OCC)SCCSCC,-1.03% (inactive)
5,Oc1cc(Cl)c(Cl)c(Cl)c1Cl,0.562% (inactive)
6,O=[N+]([O-])/C=C/c1ccccc1,12.3% (inactive)
7,Oc1ccc(Cl)c(Cl)c1Cl,1.21% (inactive)
8,[C-]1=CC=CC1.[C-]1=CC=CC1.[Cl-].[Cl-].[Ti+4],-0.5% (inactive)
9,CC(Cl)CCl (stereo not given),-0.382% (inactive)
10,N#CCBr,3.09% (inactive)
11,ClC=CCl,-1.65% (inactive)
12,CCN(CC)N=O,0.506% (inactive)
13,CCCCCc1cc(O)cc(O)c1,-1.85% (inactive)
14,C=CC=O,-1.73% (inactive)
15,CCC#N,-2.55% (inactive)
16,O=[N+]([O-])c1cccc2c([N+](=O)[O-])cccc12,0.27% (inactive)
17,ClC(Cl)(Cl)C(Cl)(Cl)Cl,0.907% (inactive)
18,O=[N+]([O-])c1c(Cl)c(Cl)c(Cl)c(Cl)c1Cl,-0.0515% (inactive)
19,Nc1cc(Cl)ccc1Cl,2.08% (inactive)
20,COc1ccc(C=O)cc1,0.393% (inactive)

row,SMILES,caspase-3 activation
1,CNC(=O)O/N=C/C(C)(C)S(C)=O (stereo not given),0.158% (inactive)
2,Cc1cc(N=Nc2ccccc2C)ccc1N,-7.11% (inactive)
3,C=COC(C)=O,0.396% (inactive)
4,CN(C)c1ccc(N(C)C)cc1,-3.31% (inactive)
5,CC[N+](=O)[O-],1.16% (inactive)
6,O=C(O)C(Br)CBr (stereo not given),-1.82% (inactive)
7,Nc1c(Cl)cc([N+](=O)[O-])cc1Cl,-1% (inactive)
8,Nc1ccc(-c2ccc(N)cc2)cc1,2.75% (inactive)
9,CCC[N+](=O)[O-],0.336% (inactive)
10,CCCCC(=O)Cl,-0.591% (inactive)
11,CN(C)c1ccc(N=Nc2ccccc2)cc1,-6.5% (inactive)
12,c1ccc(NNc2ccccc2)cc1,-0.324% (inactive)
13,c1ccc2c(c1)CCNC2,0.939% (inactive)
14,O=NN1CCCCC1,-0.264% (inactive)
15,C=CCCC#N,-2.48% (inactive)
16,O=C(O)CCl,-2.25% (inactive)
17,C/C=C/CC#N,-1.54% (inactive)
18,OCC(Cl)CCl (stereo not given),0.505% (inactive)
19,CCOC(=O)CBr,-2.07% (inactive)
20,CC(Cl)(Cl)Cl,-0.103% (inactive)
